# Reference: PubChem BioAssay (Tox21)
# Inconclusive results are not listed. The source made the active and inactive calls. Calls follow the shape of the full dose curve.
# Target: Thyrotropin receptor (Homo sapiens) (UniProt P16473)
# Assay: qHTS assay to identify small molecule agonists of the thyroid stimulating hormone receptor (TSHR) signaling pathway (AID 1224843); also: nearly all actives have a fitted effect of over 45% in size
# Details: TSHR-HEK293 cells, cAMP HTRF, agonist mode, 30 min; series mostly up to 92.4 µM; activation: at the top concentration
# Excerpt: National Center for Advancing Translational Sciences [NCATS]
# NIH Chemical Genomics Center [NCGC]
# U.S. Environmental Protection Agency [EPA]
# National Institutes of Environmental Health Sciences [NIEHS]
# National Toxicology Program [NTP]
# U.S. Food and Drug Administration [FDA]
# TSHR is the receptor for thyrotropin (thyroid stimulating hormone or TSH), a member of the glycoprotein hormone family. TSH is released by the anterior pituitary gland and is the main regulator of thyroid gland growth and development. Upon binding circulating thyrotropin, a G-protein signal cascade activates adenylyl cyclase and […] cAMP concentration is increased. cAMP is a key second messenger involved extensively in cellular signal transduction pathways associated with the majority of G-protein coupled receptors (GPCRs). The activation of these GPCRs by neurotransmitters, lipids, nucleotides, peptides and hormones results in the activation or the inhibition of plasma membrane-bound adenylate cyclase through heterotrimeric G-proteins. A cell-based TSHR assay was used to screen the Tox21 10K library for compounds that can modulate TSHR in agonist mode.
# Tox21 Assay Protocol Summary:
# TSHR-Hek293 cells were dispensed at 800 cells/4uL/well in 1536-well white plates using a Multidrop dispenser. […] The plates were incubated at room temperature for 30 min. 2.5 ul/well of cAMP-d2 and 2.5ul/well of anti-cAMP-cryptate was added respectively into the assay plates using a Flying Reagent Dispenser. After 1 hr incubation at room temperature, the fluorescence intensity in the plates was measured using an Envision plate reader. Each test compound was measured at 15 concentrations and in triplicates.
# % is scaled to controls: 0 for no effect and ±100 for the full control effect.
# Sequence of Thyrotropin receptor (Homo sapiens) (P16473 whole entry, looked up): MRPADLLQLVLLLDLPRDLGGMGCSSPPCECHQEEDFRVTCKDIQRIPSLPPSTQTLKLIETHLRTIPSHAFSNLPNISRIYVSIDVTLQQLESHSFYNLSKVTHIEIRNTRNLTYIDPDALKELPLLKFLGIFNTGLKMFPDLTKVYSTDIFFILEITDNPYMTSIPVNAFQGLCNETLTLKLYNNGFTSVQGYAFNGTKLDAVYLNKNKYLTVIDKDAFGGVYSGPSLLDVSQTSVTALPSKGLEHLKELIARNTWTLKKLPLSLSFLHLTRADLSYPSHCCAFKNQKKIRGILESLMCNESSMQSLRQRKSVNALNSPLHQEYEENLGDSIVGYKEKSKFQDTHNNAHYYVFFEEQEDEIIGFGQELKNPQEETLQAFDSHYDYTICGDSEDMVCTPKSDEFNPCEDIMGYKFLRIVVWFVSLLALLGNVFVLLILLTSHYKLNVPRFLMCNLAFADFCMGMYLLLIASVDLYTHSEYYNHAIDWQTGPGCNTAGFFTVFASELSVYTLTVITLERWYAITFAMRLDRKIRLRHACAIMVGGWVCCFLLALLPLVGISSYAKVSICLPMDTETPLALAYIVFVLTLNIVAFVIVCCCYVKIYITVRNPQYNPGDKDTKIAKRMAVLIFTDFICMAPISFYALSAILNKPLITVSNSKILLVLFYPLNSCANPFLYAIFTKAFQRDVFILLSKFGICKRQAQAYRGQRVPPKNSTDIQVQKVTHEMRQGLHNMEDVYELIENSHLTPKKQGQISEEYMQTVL
row,Compound,activation
1,Cc1ccc2c(c1)c1c3n2CCNC3CCC1 (stereo not given),8.01% [at 42.5 µM] (inactive)
2,CCCCCCCCCCCCCCCC(=O)NCCO,18.4% [at 42.5 µM] (inactive)
3,CC(C)CCCCCCOC(=O)C1CCCCC1C(=O)OCCCCCCC(C)C (stereo not given),1.88% (inactive)
4,CCOC(=O)CCc1ccccc1,-2.96% (inactive)
5,OC[C@@H](O)[C@H](O)[C@@H](O)[C@@H](O)CO,18.3% (inactive)
6,CCN(Cc1cccc(S(=O)(=O)O)c1)c1ccccc1,-5.44% (inactive)
7,Oc1ccccc1Cc1ccccc1O,-21.3% (inactive)
8,COC(=O)CCC(=O)O,-1.45% (inactive)
9,C[C@H](CCC(=O)O)[C@H]1CC[C@H]2[C@@H]3[C@H](O)C[C@@H]4C[C@H](O)CC[C@]4(C)[C@H]3C[C@H](O)[C@]12C,1.1% [at 42.5 µM] (inactive)
10,CC1CCC(C(C)(C)S)C(=O)C1 (stereo not given),-1.87% (inactive)
11,OCCCCCCCl,-11.8% (inactive)
12,C[C@@H]1C[C@H]2[C@@H]3C[C@H](F)C4=CC(=O)C=C[C@]4(C)[C@@]3(F)[C@@H](O)C[C@]2(C)[C@@]1(O)C(=O)CO,-0.569% [at 42.5 µM] (inactive)
13,CCCCC(CC)CNC(=O)CC(C)OC(=O)CCC(=O)O (stereo not given),4.03% [at 42.5 µM] (inactive)
14,CN=C(NC#N)NCCSCc1csc(N=C(N)N)n1,-1.04% [at 42.5 µM] (inactive)
15,BrC/C=C/CBr,-9.51% [at 19 µM] (inactive)
16,O=C1OC(=O)c2cc(Oc3ccc4c(c3)C(=O)OC4=O)ccc21,-2.15% (inactive)
17,CCOC(=O)C(C)(C)C,1.37% (inactive)
18,CC1=CC[C@H](CC=O)C1(C)C,14.3% (inactive)
19,O=C(c1ccc2c(c1)C(=O)OC2=O)c1ccc2c(c1)C(=O)OC2=O,-1.54% (inactive)
20,O=c1[nH]c(=O)c2[nH]c(=O)[nH]c2[nH]1,0.91% [at 8.39 µM] (inactive)

row,Compound,activation
1,CCN1CN(CC)CN(CC)C1,1.37% (inactive)
2,CCC(O)C(C)(C)C (stereo not given),0.073% (inactive)
3,CO/N=C(/C(=O)N[C@@H]1C(=O)N2C(C(=O)O)=C(Cn3nnc(C)n3)CS[C@H]12)c1csc(N)n1,2.26% [at 42.5 µM] (inactive)
4,C=C[Si](C)(C)O[Si](C)(C)C=C,9.47% (inactive)
5,CNC(=O)C(c1ccccc1)c1ccccc1,0.346% (inactive)
6,CCCCC(=O)N(C)C,-5.95% (inactive)
7,CCN(CC)C(=O)C1CN2CCc3cc(OC)c(OC)cc3C2CC1OC(C)=O (stereo not given),7.39% [at 42.5 µM] (inactive)
8,CC(=O)OCCCc1ccccc1,0.331% (inactive)
9,O=S(=O)(O)CCO,-9.04% (inactive)
10,Nc1ccc(S(=O)(=O)Nc2ccccn2)cc1,-0.93% [at 42.5 µM] (inactive)
11,O=C(CN1CCN(Cc2ccc3c(c2)OCO3)CC1)N1c2ccccc2Sc2ccccc21,11.4% [at 42.5 µM] (inactive)
12,C/C=C(\C)C(=O)OCC/C=C\CC,0.636% (inactive)
13,CCCCC(C)C(=O)O (stereo not given),-2.18% (inactive)
14,NC(=O)NC(=O)Cc1ccccc1,1.38% [at 42.5 µM] (inactive)
15,CC(C)CCO,4.29% (inactive)
16,O=c1[nH]c(=O)c2ccccc2o1,8.76% [at 42.5 µM] (inactive)
17,Nc1c(NC/C=C\COc2cc(CN3CCCCC3)ccn2)c(=O)c1=O,2.1% [at 19 µM] (inactive)
18,O=CN1CCOCC1,0.0472% (inactive)
19,CCCCC[Si](OCC)(OCC)OCC,10.4% (inactive)
20,Cc1nc([N+](=O)[O-])cn1-c1ccc([N+](=O)[O-])cc1,1.52% [at 42.5 µM] (inactive)
